PubChem BioAssay (EPA / NIEHS)
Several values for one entry are separate records, joined by “and”; a condition that tells them apart may be missing. Equal entries are not always repeated. Some compounds were tested as several samples or in several runs, with calls that do not always agree. Activity calls are given as the source filed them. The calls were made as follows: active = hit-call score of the fitted dose curve at least 0.9, where 1 is the maximum; inactive = score below 0.9.

Columns and labels:
[1] = ATG_NFI_CIS: Attagene CIS-FACTORIAL HepG2 Assay for human Nuclear Factor I (NFI) (AID 2282989); details: HepG2 cis-regulatory reporter, NFI response element transcription; actives raise or lower the signal
In short: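 Reporter transcription driven by endogenous transcription factors in HepG2 cells; 24 h treatment. Quantitation by labelled RT-PCR fragments on capillary electrophoresis, gain- or loss-of-signal relative to DMSO.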

[2] = target: Myc proto-oncogene protein (Homo sapiens) (UniProt P01106); assay: ATG_Myc_CIS: Attagene CIS-FACTORIAL HepG2 Assay for human Myelocytomatosis (Myc) Proto-Oncogene Transcription Factor (AID 2282990); details: HepG2, Attagene cis-reporter transcription factor activity; actives raise or lower the signal
Myc proto-oncogene protein (Homo sapiens), sequence (P01106 whole entry, looked up, the tested form may be a part): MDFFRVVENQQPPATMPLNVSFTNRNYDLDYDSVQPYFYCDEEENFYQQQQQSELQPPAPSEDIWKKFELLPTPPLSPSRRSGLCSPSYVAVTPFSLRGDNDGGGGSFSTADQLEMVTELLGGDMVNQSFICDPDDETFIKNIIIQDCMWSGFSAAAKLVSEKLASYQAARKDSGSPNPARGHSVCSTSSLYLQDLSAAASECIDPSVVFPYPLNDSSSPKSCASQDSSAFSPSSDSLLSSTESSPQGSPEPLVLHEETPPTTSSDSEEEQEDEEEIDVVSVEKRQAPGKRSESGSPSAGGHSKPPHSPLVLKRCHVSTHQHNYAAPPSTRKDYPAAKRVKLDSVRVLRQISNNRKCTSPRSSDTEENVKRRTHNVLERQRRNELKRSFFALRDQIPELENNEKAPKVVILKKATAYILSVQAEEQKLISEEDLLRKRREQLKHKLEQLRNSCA
In short: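 Fluorescence intensity of reporter-specific cDNA fragments, separated by capillary electrophoresis, gives the signal. Transfected HepG2 cells carrying cis-promoter reporter constructs are incubated with compound for 24 h; DMSO serves as baseline.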

[3] = ATG_NF_kB_CIS: Attagene CIS-FACTORIAL HepG2 Assay for human Nuclear Factor Kappa B (NF-kB) (AID 2282991); details: HepG2 Attagene cis-factorial NF-kB reporter mRNA; actives raise or lower the signal
In short: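 DMSO served as negative control and baseline for bidirectional curve fitting. Transiently transfected HepG2 cells were dosed for 24 h, then reporter transcripts were measured by RT-PCR with capillary electrophoresis detection.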

[4] = ATG_NRF2_ARE_CIS: Attagene CIS-FACTORIAL HepG2 Assay for human Nuclear Factor Erythroid 2 Related Factor 2 (NFR2) response to Antioxidant Response Elements (ARE) (AID 2282992); details: HepG2 Attagene ARE/NRF2 reporter, transcription factor activity; actives raise or lower the signal;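 as to AC50: reporter mRNA level measured by RT-PCR and capillary electrophoresis fluorescence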
In short: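 Cis-factorial assay: transfected HepG2 reporter library, 24 h dosing, mRNA readout via RT-PCR/CE; DMSO-referenced bidirectional analysis.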

[5] = ATG_Oct_MLP_CIS: Attagene CIS-FACTORIAL HepG2 Assay for human Octamer-Binding Transcription Factor (Oct) (AID 2282993); details: HepG2 Attagene cis-factorial Oct reporter, mRNA; actives raise or lower the signal
In short: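 Transfected HepG2 cells, 24 h treatment. Reporter mRNA quantified by RT-PCR–capillary electrophoresis; bidirectional fitting against DMSO.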

[6] = target: Cellular tumor antigen p53 (Homo sapiens) (UniProt P04637); assay: ATG_p53_CIS: Attagene CIS-FACTORIAL HepG2 Assay for human p53 Transcription Factor (AID 2282994); details: HepG2 p53 cis-element reporter, Attagene mRNA; actives raise or lower the signal
Cellular tumor antigen p53 (Homo sapiens), sequence (P04637 whole entry, looked up): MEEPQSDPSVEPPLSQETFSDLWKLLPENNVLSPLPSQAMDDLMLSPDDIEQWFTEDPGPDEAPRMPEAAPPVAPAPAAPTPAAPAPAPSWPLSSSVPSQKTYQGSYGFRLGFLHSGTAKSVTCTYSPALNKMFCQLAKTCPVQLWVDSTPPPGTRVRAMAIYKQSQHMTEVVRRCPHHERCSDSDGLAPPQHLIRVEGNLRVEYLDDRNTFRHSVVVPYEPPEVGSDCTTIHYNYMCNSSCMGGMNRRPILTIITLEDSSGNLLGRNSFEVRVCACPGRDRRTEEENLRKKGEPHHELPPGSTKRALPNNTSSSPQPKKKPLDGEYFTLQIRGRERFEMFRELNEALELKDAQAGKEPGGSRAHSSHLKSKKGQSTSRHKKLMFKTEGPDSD
In short: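 Using HepG2 hepatoma cells carrying cis-acting multiplexed reporters, mRNA induction is detected after a 24 h exposure. Gain- and loss-of-signal responses are fitted relative to DMSO-treated cells.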

[7] = BSK_3C_TissueFactor: BioMAP Diversity Plus: 3C Assay for Tissue Factor Biomarker Activity (AID 2282997); details: BioMAP 3C HUVEC, tissue factor biomarker readout; actives raise or lower the signal
In short: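 Dosing of human umbilical vein endothelial cells preceded a 24 h incubation. Tissue Factor was then read by ELISA, with increases and decreases both scored relative to DMSO controls.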

[8] = BSK_3C_uPAR: BioMAP Diversity Plus: 3C Assay for Urokinase-type plasminogen activator receptor (uPAR) Biomarker Activity (AID 2282998); details: BioMAP 3C HUVEC, uPAR biomarker ELISA; actives raise or lower the signal
In short: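 Readout: ELISA for surface uPAR. System: human umbilical vein endothelial primary cells, 24 h after chemical exposure. Analysis: bidirectional fit, DMSO baseline.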

[9] = BSK_4H_Eotaxin3: BioMAP Diversity Plus: 4H Assay for Eotaxin 3 Biomarker Activity (AID 2283000); details: primary human endothelial cells (HUVEC); actives raise or lower the signal
In short: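 Human umbilical vein endothelial cells (BSK_4H system) dosed with test chemical; Eotaxin-3 (CCL26) measured by ELISA 24 h after dosing. Bidirectional curve fitting relative to DMSO negative control as baseline.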

[10] = BSK_3C_VCAM1: BioMAP Diversity Plus: 3C Assay for Vascular cell adhesion molecule 1 (VCAM1) Biomarker Activity (AID 2282999); details: BioMAP 3C HUVEC, VCAM1 ELISA, cytokine-stimulated; actives raise or lower the signal
In short: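 Human umbilical vein endothelial cells (3C system), biomarker read by ELISA 24 h after dosing; bidirectional fit against DMSO baseline. Cytotoxicity tracked by SRB total-protein staining in parallel cultures at biomarker time.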

Measured: AC50

CCN(CCC#N)c1ccccc1
inactive: [1] | [2] | [3] | [4] | [5]

C[N+](C)(CCCNS(=O)(=O)CCC(F)(F)C(F)(F)C(F)(F)C(F)(F)C(F)(F)C(F)(F)F)CC(=O)[O-]
inactive: [1] | [2] | [3] | [5] | [6]
active: [4] 0.00659 µM

CC1=CC(=O)c2ccccc2C1=O
inactive: [1] | [2] | [3] | [5] | [6]
active: [4] 5.04 µM

C=CC(=O)OCC(CO)(COCC(COC(=O)C=C)(COC(=O)C=C)COC(=O)C=C)COC(=O)C=C
inactive: [1] | [2] | [4]
active: [3] 0.817 µM | [5] 2.89 µM | [6] 2.86 µM

O=C(O)c1cccc(C(=O)O)n1
inactive: [1] | [2] | [3] | [4] | [5] | [6]

CC(=O)CC(C)C
inactive: [1] | [2] | [3] | [4] | [5] | [6]

Clc1ccc2c(Cl)ccnc2c1
active: [4] 3.21 µM
inactive: [1] | [2] | [3] | [5] | [6]

CCOC=O
inactive: [1] | [2] | [3] | [4] | [5] | [6]

CC1CNCC(C)O1 (configuration not stated)
inactive: [1] | [2] | [3] | [4] | [5] | [6]

CC(=O)Nc1ccc(S(N)(=O)=O)cc1
inactive: [1] | [2] | [3] | [4] | [5] | [6]

CC(C)(C)c1ccc(CCC=O)cc1
active: [4] 130 µM | [6] 182 µM
inactive: [1] | [2] | [3] | [5]

Cc1cc(C(=C2C=CC(=Nc3ccc(S(=O)(=O)O)cc3)C=C2)c2ccc(Nc3ccc(S(=O)(=O)O)cc3)cc2)cc(S(=O)(=O)O)c1N
inactive: [1] | [2] | [3] | [4] | [5] | [6]

c1cc[nH]c1
inactive: [1] | [2] | [3] | [4] | [5] | [6]

C=CCOCC(CO)(CO)CO
inactive: [1] | [2] | [3] | [4] | [5] | [6]

CC(C)C=O
inactive: [1] | [2] | [3] | [4] | [5] | [6]
active: [4] 64.6 µM

FC(F)(F)C1(F)C(F)(F)C(F)(F)C(F)(F)C(F)(C(F)(F)F)C1(F)F (configuration not stated)
inactive: [1] | [2] | [3] | [4] | [5] | [6]

C=C(c1ccc(C(=O)O)cc1)c1cc2c(cc1C)C(C)(C)CCC2(C)C
active: [2] 26 µM | [3] 11.1 µM | [5] 11.1 µM
inactive: [1] | [2] | [3] | [4] | [5]

CCC(=O)O
inactive: [1] | [2] | [3] | [4] | [5] | [6]

CCc1cccc(CC)c1N(COC)C(=O)CS(=O)(=O)O
inactive: [1] | [2] | [3] | [4] | [5] | [6]

O=C(O)C(F)(F)OC(F)(F)C(F)(F)OC(F)(F)C(F)(F)OC(F)(F)C(F)(F)C(F)(F)C(F)(F)F
inactive: [1] | [2] | [3] | [4] | [6]
active: [1] 80.8 µM | [2] 11.9 µM | [3] 27.5 µM | [4] 4.04 µM | [5] 34 µM and 29.7 µM | [6] 27.4 µM | [7] 22.3 µM and 27.7 µM | [8] 21.3 µM and 23 µM | [9] 45.5 µM and 51.6 µM

O=CC(F)(F)C(F)(F)C(F)(F)C(F)F
inactive: [1] | [2] | [3] | [4] | [5] | [6]

O=C1OC(=O)C(F)(F)C1(F)F
inactive: [1] | [2] | [3] | [4] | [5] | [6]

CCCCCCCCCCCC[N+](C)(C)Cc1ccccc1
inactive: [1] | [2] | [3] | [4] | [5]
active: [4] 9.38 µM | [5] 13.5 µM

O=C1OC(=O)c2cc(-c3ccc4c(c3)C(=O)OC4=O)ccc21
inactive: [1] | [2] | [3] | [4] | [5] | [6]

COC(=O)CC(C(C)=O)C(=O)OC (configuration not stated)
inactive: [1] | [2] | [3] | [4] | [5] | [6]

Cc1cncc(C)c1
inactive: [1] | [2] | [3] | [4] | [5] | [6]

CCO[Si](CCC1CCC2OC2C1)(OCC)OCC (configuration not stated)
inactive: [1] | [2] | [3] | [4] | [5]

O=C(NO)c1ccccc1
inactive: [1] | [2] | [4] | [5] | [7] | [8] | [10] | [9]
active: [3] 22 µM [middle of 4 runs] | [4] 16.2 µM and 18.5 µM | [6] 35.3 µM [middle of 4 runs]

c1cnc2c(c1)ccc1cccnc12
active: [3] 100 µM | [4] 3.04 µM | [5] 155 µM | [6] 6.68 µM and 6 µM
inactive: [1] | [2] | [3] | [4] | [5]
